Data taken from ChEMBL document CHEMBL4513216, “Probing the Open Global Health Chemical Diversity Library for Multistage-Active Starting Points for Next-Generation Antimalarials” (ACS Infect Dis, 2020).
The whole screen tested about 69,000 compounds, of which about 8,600 (12%) showed an effect of 50% or more. The sample holds strong results, similar compounds and a random draw of the others, so the mix is not that of the screen.

System: Plasmodium berghei
Assay: Screen against P. berghei liver stage (PbLuc), transformed with Luciferase, at 10uM
Assay type: functional, HepG2
Conditions: tested at 10 uM

| SMILES | INHIBITION |
| --- | --- |
| Cc1cccc(-n2cnc(Cl)c2C(=O)O)c1 | 8.08% |
| CN(C)S(=O)(=O)N1C[C@@H]2COC[C@]2(COc2ccccn2)C1 | 11.5% |
| O=C(c1cnc(C2CC2)nc1O)N1CCN(Cc2ccccc2F)CC1 | -0.554% |
| Oc1ccc(Cl)cc1CNCc1ccccc1C(F)(F)F | 16.6% |
| CN1CCN(Cc2cn3c(n2)CN(Cc2ccncc2)CC3)CC1 | 82.9% |
| CC(C)c1nc(C(=O)N2CCOCC2CC(=O)c2ccco2)c[nH]1 (centres undefined) | 9.48% |
| CCN(CC)S(=O)(=O)N(Cc1cccc(C)c1)Cc1ccccn1 | 9.63% |
| Cc1cc(CN2CC[C@H]3OCC[C@@]3(C(=O)NCc3ccco3)C2)no1 | -0.813% |
| CC(C)n1cc(S(=O)(=O)N2CCCC(N3CCCCC3)C2)cn1 (centres undefined) | 2.4% |
| Cc1n[nH]cc1C(=O)N1CCCC1c1cc[nH]n1 (centres undefined) | -26.2% |
| CC(C)(C)c1nc(CC(=O)N2CCCC(n3cncn3)C2)cs1 (centres undefined) | 47.65% |
| Cc1cc(C)n(CC2CN(Cc3ccc(C(N)=O)cc3)CCO2)n1 (centres undefined) | 46.1% |
| CSc1nc(N)c2c(n1)N=C1COC(=O)C1C2c1cccc(O)c1 (centres undefined) | 25.1% |
| CCn1c(C)nnc1SCCNc1cc(N2CCOCC2)ncn1 | 14% |
| CNS(=O)(=O)c1ccc(CN2CCCN(c3ccccc3)CC2)cc1 | 48.2% |
| Cc1ccc(C(=O)N2Cc3c(CN4CCCCC4)nn(C)c3C2)cc1C | 65.4% |
| CCCc1cc(NC2CCc3nc(CC)nn3C2)n2ncnc2n1 (centres undefined) | 16.6% |
| CNc1nc2c(c(C(=O)N3CCCC3)n1)CN(C(=O)c1cccs1)CC2 | -37.9% |
| Cc1nc2c(N3CCN(CCO)CC3)nc(N)nc2n1C | 13.1% |
| COc1ccnc(CN(C)C(=O)CSc2nnc(N)s2)c1 | 71.4% |
| CN1C(=O)CCCC12CCCN(Cc1cccs1)C2 (centres undefined) | -2.35% |
| COCCN1C[C@@H]2CN(c3ncc(F)cn3)C[C@@H]2C1=O | 53.4% |
| CN(C)CCO[C@H]1CN(C(=O)c2ccc3c(c2)OCO3)[C@@H]2COC[C@H]12 | -20.8% |
| CSCC(=O)N1CCC2(CC1)c1ccccc1CC2O (centres undefined) | 65.1% |
| CCc1cnc(N2CCC3(CC2)CN(c2cccnc2)C(=O)CO3)nc1 | 47.2% |
| CCn1ncc2c1CN(C(=O)Cc1cccs1)CC2COC (centres undefined) | -27.9% |
| Cc1cnc(NCCCN2CCCCC2CO)nc1 (centres undefined) | 20.8% |
| CSc1ccc(C(=O)N2CC(=O)N(CC(C)(C)C)CC(O)C2)cc1 (centres undefined) | 37.4% |
| Fc1ccccc1CN1CCCC2(CCN(c3ncccn3)CC2)C1 | 30.3% |
